Bioassay records from PubChem.
Most compounds without a hit are left out; they make up all but 11% or so of the library.
WT yeast gro inh – growth inhibition of WT yeast, mitochondrial fusion screen. 2.1% of 190,000 active. mitochondrial fusion phenotypic screen, WT strain. inhibition, % at 10 µM; in the data active = inhibition above about 58%; tested in S. cerevisiae
Ins promoter up – MIN6 insulin promoter up-regulation; MIN6 insulin promoter-GFP reporter, high-content imaging; active compounds read high; z-score at 5 µM; 0.3% of 190,000 active; AID 1625;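 active = z-score above 3 at 5 µM with at least 500 cells counted in the well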
Lmaj promast – Leishmania major promastigote growth inhibition; Leishmania major promastigotes, resazurin fluorescence viability; inhibition, % at 10 µM; AID 1063; 9% of 200,000 active; in the data active = inhibition above about 50%;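 note: promastigotes grown with compound for 44 hours at 28 °C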
Autophagy HCS – modulators of autophagy; MEF GFP-LC3 puncta imaging; test concentration mostly 10 µM; calls only at 10 µM (by protocol); 0.98% of 190,000 active; AID 463193;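 active = percentage of spot-positive cells more than 3 SD above its plate mean, without a fluorescence outlier flag or 80% toxicity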
Insulin prom inh – TRM-6 insulin promoter activity inhibition; TRM-6 cells (human fetal islet line), insulin promoter-eGFP reporter, imaging; reporter expression induced with tamoxifen; inhibition, % at 2 µM; 0.9% of 130,000 active; AID 1273;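 active = inhibition above the mean plus 3 SD, with well images judged a real hit on visual review, cut at about 60% in these data, passing the limit was not always enough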
Hits are given with their value; . = inactive; / = not tested or not shown; + = active, no number.

SMILES	WT yeast gro inh	Ins promoter up	Lmaj promast	Autophagy HCS	Insulin prom inh
CCC(C)C(=O)Nc1cc(C(=O)OC)cc(C(=O)OC)c1 (stereo unspecified)	.	.	.	.	/
Cc1occc1-c1nnc(SCC(=O)Nc2ccccc2)n1CCc1ccccc1	.	/	66	.	.
Cc1ccc(NNC2CC(=O)N(c3cccc(Cl)c3)C2=O)cc1 (stereo unspecified)	.	.	.	.	/
CCOC(=O)c1c(C)oc2ccc(OC(=O)c3cccs3)cc12	68	.	.	.	.
COc1ccc(C(O)C(CN2CCOCC2)c2ccccc2)cc1 (stereo unspecified)	.	.	89.0	.	.
Cc1ccc(NC(=O)C(NC2CCCc3ccccc32)c2ccccc2)cc1Cl (stereo unspecified)	.	.	58	.	.
COc1cc(C)ccc1OCCOc1c(Cl)cc(Cl)cc1Cl	.	.	.	.	.
Cc1cccc(NC(=O)CCCn2c(=S)[nH]c3ccccc3c2=O)c1	.	.	.	.	.
COc1ccc(Cl)cc1NC(=O)c1ccco1	.	.	64	.	.
COc1ccc(CCNC(=O)CN(CCc2ccccc2)S(C)(=O)=O)cc1OC	.	.	.	.	.
Fc1cc(F)cc(NC(=S)NCCCN2CCOCC2)c1	.	.	53.7	.	/
COC(=O)c1ccc(CSc2nc3ccccc3o2)cc1	.	.	.	.	81
COc1ccc(-c2csc3nc(-c4cccnc4)nc(Cl)c23)cc1OC	63	.	54	.	.
N#CC1=C2SCN(Cc3ccco3)CN2C(=O)CC1c1c(F)cccc1Cl (stereo unspecified)	.	.	75	.	/
CC1CCCCC12NC(=O)N(CC(=O)NC(=O)Nc1ccc3c(c1)OCCO3)C2=O (stereo unspecified)	.	.	.	.	.
COc1ccc(NCC(=O)n2c(C)c(C)c3ccccc32)cc1	.	.	.	.	.
c1ccc(Nc2nc3ccccc3o2)cc1	.	/	.	.	68
C=CCCC(=O)Nc1nc(C)c(-c2csc(Nc3ccccc3OC)n2)s1	.	.	70.2	.	.
CN1CCN(c2nc(-c3ccccc3)cc(C(F)(F)F)n2)CC1	.	/	.	.	.
Cn1c(=O)c(C(=O)CN2CC(=O)Nc3ccccc32)c(N)n(Cc2ccccc2)c1=O	.	.	.	.	.
CCN(CC)S(=O)(=O)c1ccc(N2CCOCC2)c(NC(=O)c2cc([N+](=O)[O-])ccc2Cl)c1	.	.	.	.	/
COc1ccc(-c2nn(-c3ccccc3)cc2C(=O)N2c3ccc(C)cc3C3CN(C)CCC32)cc1 (stereo unspecified)	.	.	59	+	/
Cc1cc(O)c(C=Nc2cccc(Cl)c2)c(=O)o1	.	/	.	.	/
CC(=O)O/N=C/c1c(N2CCOCC2)n(C)c2ccccc12	.	/	99	.	.
COc1ccc2c(c1)C=C(CN1CCC(CO)(CCc3ccccc3)CC1)CO2	.	/	.	.	/
SMILES	WT yeast gro inh	Ins promoter up	Lmaj promast	Autophagy HCS	Insulin prom inh
Cn1c(C(=O)NCc2cccnc2)cc2sc(Cl)cc21	.	.	81.0	.	/
Cc1ccc(Nc2cc(C)nn2-c2nc(C)cc(=O)[nH]2)cc1	.	.	100	/	.
COC(=O)c1cc(-c2ccc(Cl)cc2Cl)n[nH]1	.	.	.	.	77.8
COc1ccc(/C=C2\SC(=N)N(c3nccs3)C2=O)cc1OC	.	.	97	.	.
CC(C)NC(=O)/C(C#N)=C\c1ccc(N(C)C)o1	.	12	.	.	.
O=C(CCCN1C(=O)c2cccc3cccc(c23)C1=O)Nc1ccon1	.	/	.	.	.
CCC(=O)N1CCN(c2ccc(NC(=O)c3ccc(-c4ccccc4)cc3)cc2)CC1	.	.	.	.	.
CN=c1scc(-c2ccccc2F)n1/N=C(\C)c1cccnc1	71.1	.	.	.	/
COc1ccc(/C=C2\SC(=O)N=C2N)cc1OC	.	.	53	.	.
Cc1cccc(-c2c3c(=O)n(C)c(=O)n(C)c3c3nnc4ccccc4n23)c1	/	/	.	+	.
O=C1/C(=C/c2ccncc2)CCc2ccccc21	/	.	/	/	/
CCn1ccnc1CN1CCC(CO)(CCOc2ccccc2)CC1	.	.	.	.	/
CC(/C=C/C(=O)c1ccc(C)cc1)=C\c1ccccc1	.	.	.	.	/
C/C(=N\NC(=O)Cn1cc([N+](=O)[O-])cn1)c1ccc(O)cc1	/	.	/	/	/
O=C(OCn1ncc(Cl)c(Cl)c1=O)c1ccc(F)cc1	.	/	98	.	.
O=C(CC(Nc1ccccc1)C(=O)O)c1ccccc1 (stereo unspecified)	.	.	/	/	/
COc1cccc(-n2c(CN3CCN(c4ccccc4)CC3)nc3ccc([N+](=O)[O-])cc3c2=O)c1	.	.	63	.	.
